# From PubChem
# ELG1 genotoxic = induces genotoxicity in HEK293T cells with luciferase-tagged ELG1; 1.3% of 330,000 active; Potency, µM (doses to about 46 µM), without a hit: top-dose activity change, positive = activation, most hits filed as activators; AID 504466; HEK293T ELG1-luciferase reporter, luminescence, 16 h; also: % of control where 0% means no effect; nearly all actives have a fitted effect of over 60% in size
#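 HEK293T cells expressing luciferase-tagged ELG1 were treated with compound or DMSO for 16 hr at 37°C. Luciferase activity was then read after 30 min with ONE-Glo at room temperature; rising signal flags genetic stress.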
# NPC1 prom act = activators of NPC1 promoter; AID 485313; Huh7 NPC1 promoter luciferase reporter, 24 h; Potency, µM (highest dose often 9.22 µM), inactives show at the highest dose activation, actives largely listed as activators; 2.4% of 320,000 active; also: % of control where 0% means no effect; nearly all actives have a fitted effect of over 60% in size
#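 In 1536-well qHTS, Huh7 cells harboring an NPC1 promoter–luciferase construct received compound for 24 h; activation was quantified by luminescence following luciferase reagent addition.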
# Rab9 prom act = activates the Rab9 promoter. Huh7 Rab9 promoter-luciferase reporter, luminescence, 24 h. Potency, µM (titrated, usually from 9.22 µM), without a hit: at the highest dose activation, negative = inhibition, most hits filed as activators. 2.8% of 320,000 active; also: % of control where 0% means no effect; nearly all actives have a fitted effect of over 60% in size
#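 Steps: seed 1500 Huh7 Rab9-luc cells per well, rest 2 h at 37 °C; add compound in DMSO; incubate 24 h; add luciferase reagent, 10 min ambient; read luminescence.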
# FLuc modulator = inhibits or activates purified firefly luciferase, miR-21 counter-screen; P08659; purified FLuc, Km substrates, luminescence inhibition; Potency, µM (titrated, usually from 57.5 µM), without a hit: at the highest dose activity change, negative = inhibition, actives largely listed as inhibitors; 6.9% of 360,000 active;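 also: plate controls were vehicle for no effect and reference inhibitor for full effect; nearly all actives have a fitted effect of over 55% in size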
# Target sequence (P08659 whole entry, looked up): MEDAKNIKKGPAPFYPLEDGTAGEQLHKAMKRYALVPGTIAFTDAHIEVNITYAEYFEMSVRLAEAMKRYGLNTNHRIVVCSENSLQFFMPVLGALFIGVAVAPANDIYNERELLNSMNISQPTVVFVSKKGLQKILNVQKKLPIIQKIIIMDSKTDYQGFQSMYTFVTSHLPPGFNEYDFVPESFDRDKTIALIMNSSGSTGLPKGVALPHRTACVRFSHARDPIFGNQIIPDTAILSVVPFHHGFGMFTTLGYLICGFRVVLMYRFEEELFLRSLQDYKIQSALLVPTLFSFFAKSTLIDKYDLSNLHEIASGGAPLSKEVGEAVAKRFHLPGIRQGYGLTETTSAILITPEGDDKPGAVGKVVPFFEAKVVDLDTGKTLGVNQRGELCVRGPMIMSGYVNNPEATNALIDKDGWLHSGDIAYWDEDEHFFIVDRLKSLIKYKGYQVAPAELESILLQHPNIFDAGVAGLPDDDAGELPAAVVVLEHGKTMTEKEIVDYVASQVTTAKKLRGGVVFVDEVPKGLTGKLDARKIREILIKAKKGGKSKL
#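 Purified P. pyralis luciferase (10nM final) with 10uM D-luciferin and 10uM ATP (Km levels) in 50mM Tris acetate pH 7.5, 10mM Mg acetate, 0.01% Tween-20, 0.05% BSA; qHTS 6-point titration, ~60 µM downward; luminescence read.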
# Luc counter = counter-screen: inhibitors of Kinase-Glo firefly luciferase | Q27757 | Kinase-Glo luciferase, ATP luminescence, 8 min | Potency, µM (doses to about 38.3 µM), without a hit: at the top dose activity change, negative = inhibition, most hits filed as inhibitors | 0.28% of 200,000 active | AID 1379; also: % is scaled to controls: 0 for no effect and ±100 for the full control effect; nearly all actives have a fitted effect of over 60% in size
#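 Substrate mix (final 50 mM imidazole pH 7.2, 50 mM KCl, 7 mM MgCl2, 10 uM ATP, 0.01% Tween 20, 0.05% BSA) plus pin-tool compound, then Kinase-Glo detection mix; 8 min ambient, luminescence read.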
# SMN2 splice enh = SMN2 splice variant enhancement | HEK293 SMN2-luciferase splicing reporter, luminescence, 30-36 h | Potency, µM (doses to about 46.1 µM), inactives show at the highest dose activity change, positive = activation, actives largely listed as activators | 2.8% of 210,000 active; also: % of control where 0% means no effect; nearly all actives have a fitted effect of over 55% in size
#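 HEK293 cells carry an SMN2 […]–luciferase reporter in which exon 7 inclusion puts luciferase in frame. Cells were plated 10-12 h before compound addition, then incubated 30-36 h at 37C. ONE-Glo luminescence was read; sodium butyrate at 4.5 mM final served as control.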
# * marks the source's active call; other numbers are inactive results; ? = inconclusive; nt = not tested or not shown; [ ] = another dose, or the depositor's remark. This is a sample that favours compounds with a hit; in the whole collection about 7.5% have one here. Calls follow the shape of the dose curve; as a rule, active = well fitted curve in the direction sought with a large enough effect; inconclusive = small, poorly fitted or top-dose-only effect, or another doubt; inactive = no such curve, though single readings can be large; an effect the other way counts as inactive or inconclusive. Potency is read from the fitted curve at half-maximal effect.
SMILES,ELG1 genotoxic,NPC1 prom act,Rab9 prom act,FLuc modulator,Luc counter,SMN2 splice enh
COc1ccccc1CNc1nc(-c2ccco2)nn1S(=O)(=O)c1ccc(C)cc1,nt,nt,nt,4.9%,nt,nt
CC(=O)N1CCc2cc(S(=O)(=O)CCC(=O)N3CCN(c4cccc(C)c4C)CC3)ccc21,nt,nt,nt,4.2%,nt,-8.5%
O=C(COc1ncnc2cc(Cl)ccc12)c1ccc2c(c1)OCCO2,?,3.16µM*,0.631µM*,1.9µM*,nt,nt
Cc1[nH]n(C(N)=S)c(=O)c1N=Nc1cccc(C(F)(F)F)c1,4.6%,3.98µM*,19.1%[1.84 µM],9.53µM*,nt,nt
Cc1cccc(CNc2ncnc3ccc(-c4ccccc4CN(C)C)cc23)c1,nt,nt,nt,nt,-2.6%,-25.0%
COc1ccc(-c2csc(NC(=O)c3ccccc3Br)c2C(=O)O)cc1,-3.0%,-4.4%,-5.4%,?,nt,nt
CCc1cccc(C)c1NC(=O)COC(=O)CSCc1ccccc1,-2.4%,nt,nt,nt,nt,nt
CC(=O)c1ccc(NC(=O)C2(c3ccccc3)CCOCC2)cc1,?,3.16µM*,?,13.5µM*,-3.7%,16.2%
COc1ccc(C)cc1Nc1nc2cc(Cl)c(Cl)cc2nc1-n1nc(C)cc1C,nt,nt,nt,-3.9%,nt,-5.0%
COc1cccc(/C=C/C(=O)Nc2ccc3nc(N4CCN(C)CC4)cc(C)c3c2)c1OC,nt,nt,nt,?,nt,-56.3%
Cc1ccccc1NC(=O)/C=C/c1cccs1,?,?,4.47µM*,?,-23.5%,12.6µM*
O=C(c1cnn(-c2ccc(F)cc2)c1-n1cccc1)N1CCN(c2cccc(Cl)c2)CC1,nt,nt,nt,-2.2%,nt,nt
Cc1cc(C)nc(NC(=O)/C=C/c2cccs2)c1,?,?,3.55µM*,13.5µM*,nt,nt
COc1ccc(C(=O)Nc2ccc(Cl)cn2)cc1Cl,?,2.51µM*,3.55µM*,10.7µM*,-5.0%,?
COc1ccccc1/C=C1\SC(=S)N(CC(=O)NC2CCS(=O)(=O)C2)C1=O (stereo unspecified),-0.1%,-2.7%,3.2%,13.5µM*,nt,nt
COc1ccc2nc(N/C(N)=N/S(C)(=O)=O)nc(C)c2c1,?,16.7%,13.6%,15.1µM*,nt,nt
Cc1ccc(C(=O)NC(Cc2c[nH]c3ccccc23)C(=O)O)cc1 (stereo unspecified),-0.1%,2.6%,1.3%,?,-3.0%,1.8%
OC1CCCCC1Sc1nc2ccccc2s1 (stereo unspecified),?,?,?,16.9µM*,-0.7%,-7.6%
Oc1ccc(/C=N/Nc2nccnc2Cl)c(O)c1,?,0.6%,-11.1%,23.9µM*,3.55µM*,-31.7%
Cc1cccc(C(=O)NCC(=O)OCC(=O)c2ccc(Cl)s2)c1,3.2%,-3.1%,-0.1%,-15.4%,nt,nt
CCOC(=O)c1ccc(NC(=S)N(CCN(C)C)Cc2cccs2)cc1,-10.7%,-8.4%,-1.2%,-1.4%,6.6%,3.55µM*
O=C(N/C=C/c1ccco1)Nc1cccc(Cl)c1,-0.8%,16.3%,19.2%,26.9µM*,nt,nt
COc1ccc(/C=C2\CCC(C3CCCC3)C2=O)c(OC)c1 (stereo unspecified),8.3%,24.6%,13.4%,21.3µM*,nt,nt
NC(N)=N/N=C(\c1ccc(Cl)cc1)C1CC1,nt,nt,nt,nt,-8.0%[7.66 µM],-10.2%[9.22 µM]
Clc1ccccc1OCc1nc(-c2ccc(Br)o2)no1,23.1µM*,29.8%,?,15.1µM*,-3.8%,?
SMILES,ELG1 genotoxic,NPC1 prom act,Rab9 prom act,FLuc modulator,Luc counter,SMN2 splice enh
COc1ccc(CCN2CC(C(=O)NCc3nc(C)c(C)s3)CCC2=O)cc1 (stereo unspecified),3.4%,-3.5%,-0.1%,5.4%,nt,nt
O=C(N/N=C/c1ccc2c(c1)OCO2)c1cc(-c2ccccc2Cl)nc2ccccc12,-0.1%,-1.7%,-1.9%,?,-1.5%,-13.5%
NC(N)=NN=C1CCC(c2ccccc2)CC1 (stereo unspecified),-0.3%,-2.3%,-5.8%,-2.4%,nt,nt
CCS(=O)(=O)N1CCc2cc(C(=O)NCCc3ccc(OC)c(OC)c3)ccc21,nt,nt,nt,-9.7%,nt,nt
Cc1cccc(C)c1NC(=O)CNC(=O)c1c(-c2ccccc2)noc1C,1.6%,-1.0%,-1.4%,4.9%,nt,nt
COc1ccc(C(=O)Oc2cc(/C=N/NC(N)=S)ccc2OC)cc1,1.8%,-5.0%,-5.7%,-13.5%,-6.7%,9.3%
O=C(Nc1cccc([N+](=O)[O-])c1)c1ccc2ccccc2c1O,15.0%,?,?,0.675µM*,nt,nt
O=C(Nc1ccccn1)c1ccc2ccccc2c1O,22.5%,3.16µM*,3.16µM*,21.3µM*,nt,nt
C/C(=N\Nc1ccc([N+](=O)[O-])cc1)c1ccc(N2CCOCC2)cc1,6.4%,17.3%,1.2%,8.49µM*,nt,nt
CCN(C(=O)Nc1cccc(Cl)c1)c1ccccc1,-4.2%,-4.4%,5.6%,-2.0%,nt,nt
CCCCCN=C(C)c1c(O)c2ccccc2oc1=O,?,?,?,16.9µM*,nt,nt
C(=C\c1ccccc1)/C=N/N1CCN(c2ccccn2)CC1,4.11µM*,?,?,12µM*,-7.0%,?
OCc1cccc(Nc2ncnc3sc4c(c23)CCCCC4)c1,-2.0%,-4.1%,-4.4%,?,nt,nt
CCCc1nc2c(sc3nc4c(cc32)COC(C)(C)C4)c(=O)n1Cc1ccco1,-3.1%,-2.5%,-3.0%,-0.8%,2.6%,-17.1%
CCOC(=O)C1CCN(c2ncnc3c2cnn3-c2ccccc2)CC1,?,-0.5%,-1.1%,?,2.1%,17.9%
COCCNC(=O)c1cc(-c2ccc(-c3ccccc3)cc2)nc2ccccc12,-13.8%,-0.4%,12.4%,-0.5%,nt,nt
O=C(N/N=C/c1ccsc1)c1ccccn1,?,2.82µM*,4.47µM*,15.1µM*,?,nt
CC1CCC(NC(=O)c2cc(S(=O)(=O)N3CCCCC3)ccc2N2CCOCC2)CC1 (stereo unspecified),-0.6%,-0.6%,-8.8%,5.5%,nt,nt
COc1ccc(C(=O)Nc2nc3nccc(-c4ccccc4)n3n2)cc1,-3.4%,-2.6%,1.4%,9.53µM*,1.6%,-24.8%
CCOC(=O)N1CCC(NC(=O)c2cnn(-c3cccc(F)c3)c2-n2cccc2)CC1,nt,nt,nt,-6.9%,nt,nt
